LYPLA2 inh: blocks human lysophospholipase 2, a PME1 counter-screen; inhibition, % at 5.9 µM; 0.38% of 320,000 active; recombinant LYPLA2, FP-Rh probe fluorescence polarization; AID 2177; O95372;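 active means inhibition above the screen-wide mean plus 3 SD, limit set per campaign, cut at about 26% in these data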;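 further: 0% = LYPLA2 with DMSO and 100% = wells lacking LYPLA2 enzyme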
PME-1 inh: PME-1 (human) inhibition | Q9Y570 | 0.53% of 320,000 active | recombinant PME-1, FP-Rh probe fluorescence polarization | AID 2130 | inhibition, % at 5.9 µM;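 active means inhibition above the campaign mean of all compounds plus 3 SD, cut at about 26% in these data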;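 further: competitive labeling of PME-1 active site by serine hydrolase directed probe; 0% = PME-1 with DMSO and 100% = wells lacking PME-1 enzyme; inhibitors block probe labeling so polarization falls and inhibition rises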
Fam108B counter: blocks mouse Fam108B hydrolase in RBBP9 counter-screen. inhibition, % at 9.51 µM. 0.33% of 300,000 active. AID 1947. recombinant Fam108B, FP-Rh probe fluorescence polarization;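 active means inhibition above the screen mean inhibition plus 3 SD, computed separately per campaign, cut at about 18% in these data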;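 further: inhibitors lower polarization as less probe binds the enzyme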
MEX-5 binding: C. elegans MEX-5 TCR-2 RNA binding activity; Q9XUB2; MEX-5/FITC-TCR2 RNA binding, fluorescence polarization; hits give low values; activity score (negative = inhibition of binding), % at 10 µM; 0.38% of 300,000 active; AID 1832;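 active means inhibition past about -25% in most replicates, and total fluorescence under double the plate's negative control median, limit read from the data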;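 further: 0% = DMSO and -100% = 5 µM competing unlabeled TCR2 RNA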
LYPLA1 counter: counter-screen for PME1 inhibitors: inhibitors of human LYPLA1; recombinant LYPLA1, FP-Rh probe fluorescence polarization; inhibition, % at 5.9 µM; 0.16% of 320,000 active;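 active means inhibition above the mean of all tested compounds plus 3 SD, set per campaign, cut at about 14% in these data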;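 further: inhibitors block serine hydrolase probe labeling of LYPLA1 so polarization falls; 0% = enzyme with DMSO and 100% = wells lacking LYPLA1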
PREPL inhibitor: inhibits the human prolyl oligopeptidase-like enzyme. Q4J6C6. recombinant PREPL, fluorescence polarization activity-based probe. inhibition, % at 5.96 µM. 0.68% of 320,000 active. AID 2751; in the data active means inhibition above about 43%;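 further: 0% = enzyme with DMSO and 100% = wells lacking enzyme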
Target sequence (Q4J6C6 whole entry, looked up): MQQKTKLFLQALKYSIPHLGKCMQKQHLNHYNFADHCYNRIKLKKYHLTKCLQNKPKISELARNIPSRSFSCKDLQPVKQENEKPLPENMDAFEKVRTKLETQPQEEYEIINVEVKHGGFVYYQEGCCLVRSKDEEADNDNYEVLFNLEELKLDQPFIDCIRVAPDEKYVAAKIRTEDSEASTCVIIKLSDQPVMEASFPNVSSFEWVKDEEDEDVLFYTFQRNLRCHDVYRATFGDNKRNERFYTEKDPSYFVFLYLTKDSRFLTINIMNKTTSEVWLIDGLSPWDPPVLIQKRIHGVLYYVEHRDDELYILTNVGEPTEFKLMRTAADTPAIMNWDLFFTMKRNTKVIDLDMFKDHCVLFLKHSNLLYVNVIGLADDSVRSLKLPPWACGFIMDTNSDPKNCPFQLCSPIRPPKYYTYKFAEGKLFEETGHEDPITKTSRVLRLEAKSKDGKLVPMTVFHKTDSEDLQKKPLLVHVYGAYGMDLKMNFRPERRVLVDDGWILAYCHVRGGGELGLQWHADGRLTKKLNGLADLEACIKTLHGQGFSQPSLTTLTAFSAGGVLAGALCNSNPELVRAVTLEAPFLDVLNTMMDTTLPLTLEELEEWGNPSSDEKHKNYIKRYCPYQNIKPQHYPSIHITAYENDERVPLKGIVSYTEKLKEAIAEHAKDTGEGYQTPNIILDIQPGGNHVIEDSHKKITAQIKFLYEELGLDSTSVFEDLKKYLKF
Fam108b confirm: Fam108b (mouse) hydrolase inhibition, confirmation assay | shares compounds with Fam108B counter | 44% of 930 active | inhibition, % at 9.51 µM | recombinant Fam108b, FP-Rh probe fluorescence polarization;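 active means inhibition above a limit from the primary screen, the mean over all compounds plus 3 SD, cut at about 19% in these data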;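 further: 0% = median of active Fam108b wells and 100% = catalytically dead S170A mutant; inhibitors free the probe so polarization falls as inhibition rises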
Fam108b ABPP HTS: mouse ABHD17B inhibition. shares compounds with Fam108B counter. recombinant Fam108b, gel-based ABPP, fluorophosphonate probe. inhibition, % at 20 µM. 44% of 260 active. AID 588649; in the data active means inhibition above about 40%
Active calls of the source: *; nt = no result shown. A selection: hits, their analogues and other compounds. The true share with any hit is near 1.6%.

SMILES	LYPLA2 inh	PME-1 inh	Fam108B counter	MEX-5 binding	LYPLA1 counter	PREPL inhibitor	Fam108b confirm	others
Cc1ccc(C)n1-c1cccc(C(=O)O)c1	0.8	-26.7	34.6*	-92.9*	-3.3	4.7	43.3*	Fam108b ABPP HTS=0.0
CC1Cc2nc(SCC(=O)Nc3ccc(F)cc3F)n(C)c(=O)c2S1 (stereo not drawn)	-5.4	-1.0	2.9	-1.5	-2.3	22.6	nt
COc1ccccc1NS(=O)(=O)c1c(C)nc2sccn2c1=O	-3.0	-0.1	1.3	4.3	4.7	1.5	nt
COCCCNC(=O)c1ccccc1C(F)(F)F	3.5	1.8	5.4	-1.3	2.0	2.1	nt
S=C(NCc1ccc2[nH]c3c(c2c1)CCCC3)Nc1ccccc1	6.7	9.4	21.4*	-0.5	-1.6	17.7	13.0
COc1cccc(C(=O)COc2cccc(NC(=O)c3cccc([N+](=O)[O-])c3)c2)c1	-2.1	22.5	24.4*	nt	-12.8	-19.8	23.6*
COc1cccc(C2C3=C(Nc4[nH]n(-c5ccccc5)c(=O)c42)c2ccccc2C3=O)c1 (stereo not drawn)	-1.3	27.7*	23.9*	nt	-5.4	21.7	31.1*
CC(=O)c1ccc(NC(=O)c2ccc3nc(-c4ccco4)c(-c4ccco4)nc3c2)cc1	-9.1	4.9	40.3*	-5.8	-21.7	29.7	28.9*
Cc1ccccc1-c1nc2sc3c(c2c(=O)o1)CCC3	-1.0	-5.0	20.8*	1.1	1.1	15.4	11.4
Cc1ccc(SC2=C(Sc3ccc(C)cc3)C(=O)c3ccccc3C2=O)cc1	17.6	8.1	22.1*	1.9	0.1	18.1	10.8
O=C(c1cc2ncc(Br)cn2n1)N1CCN(C(=O)c2ccco2)CC1	-0.9	1.0	19.2*	-5.1	-3.2	9.1	-6.9
O=C(CCc1ccccc1)NCc1ccc(F)cc1	-8.7	-4.6	-0.5	0.7	-5.1	-7.8	nt
COCCn1cnc2c1c(=O)n(CC(=O)NC(=O)NC(C)(C)C)c(=O)n2Cc1ccccc1	nt	nt	nt	0.4	nt	nt	nt
O=[N+]([O-])c1cccc(-c2nc(-c3ccccc3)c(-c3cccs3)[nH]2)c1	1.4	2.4	-2.3	2.1	2.1	-9.6	nt
COc1ccc(CCNC(=O)c2cc3c(=O)n4ccccc4nc3n(CCCN3CCOCC3)c2=N)cc1OC	-6.1	-14.3	-2.8	-1.5	-8.0	19.3	nt
Cc1[nH]c2ccccc2c1/C=N/Nc1nc(Nc2ccc(F)cc2)nc(N2CCOCC2)n1	-2.8	19.0	21.9*	-3.4	-14.8	12.4	6.7
COC1(OC)N=C(N)C2(C#N)C(c3ccc(F)cc3)C12C#N (stereo not drawn)	1.5	-0.4	4.6	-3.7	-0.8	-6.6	nt
Oc1ccc(-c2csc(Nc3ccccn3)n2)c(O)c1	-2.8	14.1	19.1*	3.5	-3.1	17.5	12.1
COc1cc2c(cc1NC(=O)Nc1ccc(C)cc1)oc1ccccc12	-17.6	11.7	4.6	0.7	-7.2	2.2	nt
Cc1ccc2c(c1)-n1c(nc3cc(Cl)ccc3c1=O)C(CC(C)C)NC2=O (stereo not drawn)	nt	nt	nt	nt	nt	9.7	nt
O=C1[C@@H]2Cc3c([nH]c4ccccc34)CN2C(=O)CN1CCCO	1.2	-0.2	1.4	-1.2	-15.2	6.4	nt
O=[N+]([O-])c1ccc(-c2nc(-c3cccs3)c(-c3cccs3)[nH]2)cc1	-8.1	41.6*	23.7*	3.7	-22.5	16.5	20.5*
Cc1cc(C(=O)CSc2ncccn2)c(C)n1Cc1ccco1	2.5	-1.2	18.8*	0.2	0.9	-2.0	5.4
CN(C)c1ccc(NC(=O)CSc2nc(N)c(C(=O)Nc3ccc(N(C)C)cc3)s2)cc1	1.1	20.0	19.3*	-1.0	-13.0	26.1	-5.8
COc1ccc(-n2ncc(C(C)NS(=O)(=O)c3ccc(C)s3)c2C)cc1 (stereo not drawn)	-6.0	6.6	0.7	-0.1	-0.9	-1.8	nt
SMILES	LYPLA2 inh	PME-1 inh	Fam108B counter	MEX-5 binding	LYPLA1 counter	PREPL inhibitor	Fam108b confirm	others
O=C1NN(c2ccccc2)C(=O)/C1=C/c1ccc(Sc2cccc3ccccc23)o1	8.9	9.9	29.2*	-2.5	3.0	24.8	4.2
Nc1nc2ccccc2n1N=Cc1ccc(Br)cc1	nt	nt	nt	nt	nt	nt	nt	Fam108b ABPP HTS=0.0
O=[N+]([O-])c1cc(Cl)cc(C=NNC(=S)Nc2ccc(S(=O)(=O)N3CCOCC3)cc2)c1O	nt	nt	nt	nt	nt	nt	nt	Fam108b ABPP HTS=0.0
CCCCn1c(CN2CCN(C)CC2)nc2ccccc21	4.5	0.0	5.1	0.6	-0.7	-3.6	nt
O=C(Nc1ccc(-c2csc(Nc3ccccc3)n2)cc1)c1cc([N+](=O)[O-])cc(C(F)(F)F)c1	-8.4	1.0	64.5*	-2.1	-11.2	3.5	87.0*	Fam108b ABPP HTS=100.0*
Cc1cc(=O)n2[nH]c(C(F)(F)F)c(-c3ccccc3)c2n1	-6.1	-6.8	-6.4	-0.1	-4.9	-0.8	nt
O=C1NC(c2ccc(F)cc2)Oc2ccccc21 (stereo not drawn)	2.6	-1.3	0.3	-2.3	-0.4	-16.1	nt
CCN=c1scc(C)n1/N=C/c1ccc(O)c(O)c1O	-9.4	-4.2	4.7	-17.0	-4.4	12.0	nt
NS(=O)(=O)c1ccc(Nc2nc(-c3ccc(O)cc3O)cs2)cc1	0.0	11.8	22.6*	-44.6*	-9.3	17.0	98.6*	Fam108b ABPP HTS=35.0
N/C(Cc1ccc([N+](=O)[O-])cc1)=N\OC(=O)c1ccc(Br)o1	4.4	-1.8	0.2	2.2	7.3	3.5	nt
CC(C)CNC(=O)CN1C(=O)NC2(CCc3ccccc32)C1=O (stereo not drawn)	7.8	0.8	1.4	-2.8	3.5	9.5	nt
O=C(c1cc([N+](=O)[O-])ccc1N1CCCCC1)N1CCCCC1	0.8	0.5	38.5*	-0.5	-1.9	14.9	-9.9
CCC(=O)Oc1ccc(C/C(=N\O)c2ccc(O)cc2O)o1	3.7	36.0*	25.9*	-11.1	6.8	27.4	17.8
Cc1[nH]c2c(C)cccc2c1CC(=O)O	-7.8	0.6	2.0	1.0	-1.4	-5.3	nt
CCOC(=O)N1CCC(NC(=O)c2cc(C(=O)NC3CCN(Cc4ccccc4)CC3)ccc2CO)CC1	-2.2	0.1	0.8	0.6	-3.7	6.9	nt
COc1cccc(C=NNC(=O)c2[nH]c(C)c(C(=O)NN=Cc3cccc(OC)c3O)c2C)c1O	nt	nt	nt	nt	nt	nt	nt	Fam108b ABPP HTS=95.0*
O=C(N/N=C/c1ccco1)C1(O)c2ccccc2-c2ccccc21	9.5	-2.1	-0.9	-4.4	1.6	-8.2	nt
N#Cc1c(NC(=O)c2ccc(Br)o2)n(-c2ccccc2)c2nc3ccccc3nc12	0.7	17.3	32.8*	-7.7	0.0	4.6	33.7*	Fam108b ABPP HTS=0.0
O=[N+]([O-])c1cccc(-c2csc(N/N=C/c3cccc(O)c3)n2)c1	-10.0	11.4	32.2*	-1.8	-14.1	24.3	30.7*
CNCC(=O)O	-1.1	4.7	0.2	nt	-1.6	8.1	nt

Screens from PubChem.
